Compound activity from PubChem.
ERp5 inh – inhibitors of ERp5-driven insulin aggregation, primary screen, biochemical, turbidity, absorbance 650 nm, single point | Protein disulfide-isomerase A6 (Homo sapiens), Q15084 | 90 min | inhibition, % at 9.99 µM | 350,000 tested, 0.05% active | AID 651711, 2012;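 active = mean replicate inhibition above about 25%, with every replicate also reaching it, limit read from the data, passing the limit was not always enough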
SIRT5 block – SIRT5 desuccinylase inhibitors, primary screen, biochemical, fluorescence imaging, single point, set 5; NAD-dependent protein deacylase sirtuin-5, mitochondrial (Homo sapiens), Q9NXA8; Purified SirT5, succinyl-peptide AMC, trypsin-coupled fluorescence; inhibition, % at 15 µM; 330,000 tested, 1.1% active; in the data active = inhibition above about 15%
Target sequence (Q9NXA8 whole entry, looked up): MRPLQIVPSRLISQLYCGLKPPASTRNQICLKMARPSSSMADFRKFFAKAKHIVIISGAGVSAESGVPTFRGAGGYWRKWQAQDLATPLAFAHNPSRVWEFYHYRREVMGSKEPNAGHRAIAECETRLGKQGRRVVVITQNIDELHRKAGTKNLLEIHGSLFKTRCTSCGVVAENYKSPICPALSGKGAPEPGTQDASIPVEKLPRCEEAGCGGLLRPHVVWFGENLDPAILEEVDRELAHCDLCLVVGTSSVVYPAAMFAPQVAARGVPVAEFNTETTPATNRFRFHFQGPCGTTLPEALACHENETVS
ERAP1 inh – human ERAP1 aminopeptidase inhibitors, primary screen, biochemical, single point, plate reader; Endoplasmic reticulum aminopeptidase 1 (Homo sapiens), Q9NZ08; recombinant ERAP1, Leu-AMC fluorescence, 60 min; inhibition, % at 10.7 µM; 340,000 tested, 0.15% active; AID 652197, 2013;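 active = mean replicate inhibition of at least 30%, or all replicates individually reaching that 30% level; inactive = mean below 30% and not every replicate reaching it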;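 note: 0% = neutral control wells and 100% = L-leucinethiol positive control wells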
HDAC3 inhib – HDAC3 deacetylase inhibitors, primary screen, biochemical, fluorescence, cell-free homogeneous | Histone deacetylase 3 (Homo sapiens), O15379 | recombinant HDAC3, fluorogenic peptide/trypsin coupled | inhibition, % at 8.3 µM | 320,000 tested, 0.15% active; in the data active = inhibition above about 26%, passing the limit was not always enough
Target sequence (O15379 whole entry, looked up): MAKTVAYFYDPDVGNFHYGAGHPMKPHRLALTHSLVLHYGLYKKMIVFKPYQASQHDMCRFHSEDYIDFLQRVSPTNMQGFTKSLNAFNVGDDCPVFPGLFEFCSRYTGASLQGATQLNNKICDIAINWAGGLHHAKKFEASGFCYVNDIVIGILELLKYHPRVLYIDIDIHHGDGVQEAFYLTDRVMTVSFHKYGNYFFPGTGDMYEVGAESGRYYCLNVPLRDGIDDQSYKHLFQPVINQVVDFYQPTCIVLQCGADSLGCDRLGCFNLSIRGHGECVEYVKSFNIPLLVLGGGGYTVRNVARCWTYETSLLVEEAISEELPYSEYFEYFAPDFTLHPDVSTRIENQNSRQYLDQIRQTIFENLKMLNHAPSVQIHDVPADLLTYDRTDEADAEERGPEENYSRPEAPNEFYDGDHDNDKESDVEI
PDI inh – inhibitors of human PDI, primary screen, biochemical, turbidity, single point, plate reader; AID 588391, 2011; inhibition, % at 10 µM; PDI insulin aggregation turbidity, A650, 90 min; 350,000 tested, 0.052% active;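 active = mean inhibition across replicates of 30% or more, whatever share of single replicates reach that level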
* = called active by the depositor; nt = no result shown. Only a selection was taken, and hits are over-represented in it overall.

SMILES | ERp5 inh | SIRT5 block | ERAP1 inh | HDAC3 inhib | PDI inh
CCCNC(=O)N1[C@H](CO)[C@@H]2c3ccccc3N(C(=O)c3ccccc3)C[C@@H]21 | -0.1 | 5.4 | 0.9 | nt | nt
COc1cccc(NC(=O)N[C@@H]2CC[C@H](CC(=O)NCc3ccncn3)O[C@@H]2CO)c1 | 5.7 | -6.4 | 0.6 | nt | nt
Cc1noc(C)c1NC(=O)N(C)C[C@@H]1OCCCC[C@H](C)Oc2ccc(NC(=O)Nc3ccc(F)cc3)cc2C(=O)N([C@@H](C)CO)C[C@@H]1C | 3.8 | 31.2* | 1.6 | nt | nt
O=C(c1ccc(F)cc1)N1CC2(C1)[C@H](c1ccccc1)[C@H](CO)N2Cc1ccccn1 | -3.8 | -0.1 | -14.0 | nt | nt
CC(=O)NS(=O)(=O)c1ccc(N2C(=O)c3ccccc3C2=O)cc1 | 0.6 | 15.4* | -3.9 | 14.9 | -3.5
CCNC(=O)[C@H]1[C@H](CO)[C@H]2Cn3c(ccc(-c4cccnc4)c3=O)[C@H]2N1Cc1ccccc1 | 5.4 | 3.9 | 0.7 | nt | nt
Cc1cc(C(=O)Nc2cccc3c2O[C@H](CN(C)S(=O)(=O)c2cn(C)cn2)[C@H](C)CN([C@H](C)CO)C3=O)n(C)n1 | -3.6 | -1.5 | -0.2 | nt | nt
Cc1cccc(CNc2ncnc3ccc(-c4ccccc4Cl)cc23)c1 | -10.4 | -16.8 | -1.3 | 3.6 | -1.3
CC1(C)Oc2ccc3ccc(=O)oc3c2-c2cn[nH]c21 | nt | nt | nt | 4.9 | -10.0
O=C1/C(=C\c2cccc(O)c2O)SC(=S)N1Cc1ccccc1 | -2.3 | 2.2 | 0.8 | 0.7 | 2.0
COc1cccc(CN2CC(C(=O)N(C)CC3CCOCC3)CCC2=O)c1 (stereo not drawn) | -11.2 | 19.0* | -2.8 | -1.1 | -4.5
C[C@H]1CN([C@@H](C)CO)C(=O)Cc2cc(NS(=O)(=O)c3ccc(Cl)cc3)ccc2O[C@H]1CN(C)CC1CCCCC1 | -3.8 | nt | 0.8 | nt | nt
CCCc1c(C(=O)N/N=C/C(C)=C/c2ccccc2)nnn1-c1nonc1N | 2.9 | -0.5 | -0.1 | -1.4 | 8.1
COC(=O)c1c(C(C)=O)c(C)n(C)c1C | 4.0 | 16.1* | nt | 2.4 | 10.3
C[C@@H]1CCCCO[C@@H](CN(C)C(=O)C2CCCCC2)[C@@H](C)CN([C@@H](C)CO)C(=O)c2cc(NC(=O)Nc3ccc(C(F)(F)F)cc3)ccc2O1 | -1.0 | -1.3 | -0.3 | nt | nt
C[C@@H]1CN([C@@H](C)CO)C(=O)Cc2cc(NC(=O)C3CC3)ccc2O[C@H]1CN(C)Cc1ccc2c(c1)OCO2 | 2.2 | -8.4 | 0.2 | nt | nt
CCN1/C(=C/C=C/C=C/c2sc3ccccc3[n+]2CC)Sc2ccccc21 | nt | nt | nt | 36.0* | nt
C[C@@H]1CN([C@@H](C)CO)C(=O)c2cc(NS(=O)(=O)c3ccccc3)ccc2O[C@@H](C)CCCCO[C@H]1CN(C)S(=O)(=O)c1ccc(Cl)cc1 | -8.8 | 16.4* | -3.7 | nt | nt
CO[C@@H]1CN(C)C(=O)c2ccc(NC(=O)c3ccccc3)cc2OC[C@H](C)N(C(=O)CN(C)C)C[C@@H]1C | 3.1 | 9.6 | -2.3 | nt | nt
COc1ccccc1S(=O)(=O)N[C@@H]1CC[C@@H](CCn2cc(C3CCCC3)nn2)O[C@@H]1CO | 4.6 | -1.7 | 3.3 | nt | nt
COC(=O)c1ccc(NC(=O)c2ccc(NS(=O)(=O)c3cccc4cccnc34)cc2)cc1 | nt | nt | nt | 2.1 | -5.2
COC(=O)C(/C=N/OCc1ccc([N+](=O)[O-])cc1)NC(=O)c1ccccc1 (stereo not drawn) | nt | nt | nt | 43.7* | 0.7
C[C@H](CO)N1C[C@H](C)[C@H](CN(C)Cc2ccc(-c3ccccc3)cc2)Oc2cc(C#CC(C)(C)O)ccc2S1(=O)=O | 4.2 | 19.9* | 3.3 | nt | nt
COc1ccc(NC(=O)N2CC(=O)N3[C@H](C2)[C@H](c2ccc(C#CCC4CCCC4)cc2)[C@@H]3CO)cc1 | 2.6 | 15.1* | -1.5 | nt | nt
Cc1cc2nc(CSc3ccccc3)cc(=O)n2[nH]1 | -5.6 | 29.2* | 1.6 | 4.6 | -3.6
SMILES | ERp5 inh | SIRT5 block | ERAP1 inh | HDAC3 inhib | PDI inh
C[C@H](CO)N1C[C@H](C)[C@H](CN(C)CC2CCCCC2)Oc2ccc(NS(=O)(=O)c3ccc(Cl)cc3)cc2CC1=O | 2.2 | 29.1* | -1.9 | nt | nt
C[n+]1ccc(/C=C/c2c[nH]c3ccc(F)cc23)cc1 | 2.0 | 25.8* | 3.8 | 4.9 | -12.5
CC(C)(C)N(Cc1ccccc1)C(=O)c1ccc(Br)o1 | 3.1 | 19.4* | -1.2 | -1.0 | 2.5
CN(C)C(=O)CN1C(=O)c2cccc3cccc1c23 | 4.5 | -4.4 | 2.1 | 1.2 | 3.7
CC(C)(C)c1cc(N2CCOCC2)n2ncc(-c3ccccc3)c2n1 | -4.6 | -20.3 | 31.6* | -8.8 | -2.0
COCC#Cc1cnc2c(c1)C(=O)N([C@@H](C)CO)C[C@@H](C)[C@H](CN(C)C(=O)c1cccnc1)O2 | 1.7 | 16.2* | 0.7 | nt | nt
Cc1cccc(N2CCN(C(=O)CCc3nc4ccccc4[nH]3)CC2C)c1 (stereo not drawn) | 2.3 | 16.9* | 17.8 | 1.2 | nt
C[C@@H]1CCCCO[C@@H](CN(C)Cc2ccncc2)[C@@H](C)CN([C@H](C)CO)C(=O)c2cc(NC(=O)CCCN(C)C)ccc2O1 | 2.1 | 1.3 | 3.4 | nt | nt
C[C@H]1CN([C@@H](C)CO)S(=O)(=O)c2ccc(C3=CCCCC3)cc2O[C@@H]1CN(C)C(=O)Nc1ccc2c(c1)OCO2 | 1.9 | 12.6 | 2.5 | nt | nt
C/C=C/c1ccc2c(c1)[C@H]1[C@H](CCN1C(=O)Cc1cccnc1)[C@H](CO)N2C | -3.1 | 3.7 | -2.2 | nt | nt
O=C(O)c1ccc(Nc2nc(-c3ccccc3)nc3ccccc23)cc1 | 0.6 | 39.2* | -2.6 | -0.8 | 2.6
CCS(=O)(=O)Nc1ccc2c(c1)C(=O)N(C)C[C@H](OC)[C@H](C)CN(CCC(F)(F)F)[C@@H](C)CO2 | 5.4 | 1.1 | nt | nt | nt
C[C@@H]1CN([C@@H](C)CO)S(=O)(=O)c2ccc(-c3cccnc3)cc2O[C@@H]1CN(C)C(=O)C1CCC1 | -1.1 | -4.4 | 0.8 | nt | nt
C[C@H]1CN([C@@H](C)CO)C(=O)c2ccccc2-c2ccccc2CO[C@@H]1CN(C)Cc1ccc(C(F)(F)F)cc1 | 7.1 | 16.3* | -0.1 | nt | nt
O=C(CSc1nc2ccccc2c(=O)n1-c1ccccc1)NCC1CCCO1 (stereo not drawn) | 1.2 | -4.5 | 82.0* | 1.9 | -2.6
COc1ccc(NC(=O)N[C@H]2C=C[C@@H](CC(=O)NCc3ccccn3)O[C@@H]2CO)cc1 | 2.4 | -9.0 | 0.3 | nt | nt
Cc1noc(C)c1NC(=O)Nc1ccc2c(c1)C(=O)N([C@H](C)CO)C[C@H](C)[C@@H](CN(C)Cc1ccc(C(F)(F)F)cc1)OCCCC[C@@H](C)O2 | -0.9 | 26.2* | 4.0 | nt | nt
COCCNC(=O)Cn1cnc2sc(C)c(S(=O)(=O)N3CCC(C)CC3)c2c1=O | nt | nt | nt | -3.8 | -0.8
COc1ccc(C(=O)NC(=S)N2CCCc3ccccc32)cc1OC | -0.5 | 112.3* | -0.9 | 5.7 | 2.5
COc1ccc(S(=O)(=O)/N=C2/NC(=O)/C(=C/c3ccco3)S2)cc1 | -0.7 | 16.1* | 8.0 | -5.5 | -0.9
